In the library only some 2.8% were active in any assay of this set; here they are far more common.
Pol iota inh – blocks human DNA polymerase iota activity; Pol iota fluorescent replication assay, 10 min; Q9UNA4; 1% of 390,000 active; Potency, µM (titrated, usually from 115 µM), without a hit: at the highest dose activity, negative = inhibition, most hits filed as inhibitors; note: potency is the fitted concentration of half-maximal effect
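Fluorescent replication assay read twice, at 0 min and 10 min after adding 50 nM (final) substrate. Enzyme (10 nM) and compounds were first incubated 15 min at room temperature; enzyme-free buffer wells were negative controls.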
PI5P4Ka inh – blocks human PI5P4K alpha kinase activity | P48426 | PI5P4Kalpha enzyme, ADP-Glo luminescence, 60 min; hits give low values | max response, % | 1.2% of 330,000 active; active = max response of -50% or lower; inconclusive = between -30% and -50%; inactive = -30% or higher; note: value at the top dose of about 77 µM; % is set by controls: 0 for no effect and ±100 for the full control effect
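Quantitative HTS of the MLSMR library against PI5P4Kalpha with substrate. ATP added last at 5 microM final; room temperature, 60 minutes. Remaining ATP depleted, ADP converted and read as luminescence.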
Pol eta inh-1 – blocks human DNA polymerase eta activity. Q9Y253. recombinant Pol eta, fluorescent DNA replication assay. Potency, µM (titrated, usually from 114 µM), without a hit: at the highest dose activity change, negative = inhibition, most hits filed as inhibitors. 1.2% of 390,000 active. AID 588591; note: potency is the fitted concentration of half-maximal effect; % is set by controls: 0 for no effect and ±100 for the full control effect
Target sequence (Q9Y253 whole entry, looked up): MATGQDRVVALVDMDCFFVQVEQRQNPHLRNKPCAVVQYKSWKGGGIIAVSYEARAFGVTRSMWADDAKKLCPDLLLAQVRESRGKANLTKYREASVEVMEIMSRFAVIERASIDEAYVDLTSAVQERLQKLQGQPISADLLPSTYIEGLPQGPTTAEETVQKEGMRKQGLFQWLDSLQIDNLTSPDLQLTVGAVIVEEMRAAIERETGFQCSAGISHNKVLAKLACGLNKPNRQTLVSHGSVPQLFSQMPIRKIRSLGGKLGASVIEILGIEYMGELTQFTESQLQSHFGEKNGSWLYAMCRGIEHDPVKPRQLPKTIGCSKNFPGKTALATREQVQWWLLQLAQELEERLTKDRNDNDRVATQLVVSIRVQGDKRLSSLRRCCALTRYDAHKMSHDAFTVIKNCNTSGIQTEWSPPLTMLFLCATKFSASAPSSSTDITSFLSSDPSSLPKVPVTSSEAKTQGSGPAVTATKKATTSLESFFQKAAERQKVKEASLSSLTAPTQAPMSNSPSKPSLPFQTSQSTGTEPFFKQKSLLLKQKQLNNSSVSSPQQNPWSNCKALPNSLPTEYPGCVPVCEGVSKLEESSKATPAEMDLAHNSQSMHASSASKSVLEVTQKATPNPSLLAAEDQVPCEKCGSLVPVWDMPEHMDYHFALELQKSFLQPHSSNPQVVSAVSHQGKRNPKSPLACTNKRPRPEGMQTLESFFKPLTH
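Pol eta (10 nM) was preincubated with compounds for 15 min at room temperature, after which fluorescent replication substrate (50 nM final) was added to start the reaction. Fluorescence was read kinetically at 0 and 10 min.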
Pol kappa inh-1 – inhibitors of human DNA polymerase kappa | Q9UBT6 | purified Pol kappa, fluorescent DNA synthesis assay, 10 min | Potency, µM (doses to about 107 µM), for inactives: at the top dose activity, negative = inhibition, usual class: inhibitors | 0.53% of 400,000 active | AID 588579; note: potency is the fitted concentration of half-maximal effect; % is set by controls: 0 for no effect and ±100 for the full control effect
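Readout: fluorescence, taken kinetically at 0 and 10 min. Conditions: 10 nM Pol kappa, 15 min RT compound preincubation, 50 nM substrate final. Controls: enzyme-free buffer wells.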
POLB inh – DNA polymerase beta (human) inhibition. Pol beta primer extension/strand displacement, fluorescence kinetic. Potency, µM (doses to about 114 µM), without a hit: top-dose activity change, negative = inhibition, usual class: inhibitors. 1.3% of 340,000 active. AID 485314; note: potency is the fitted concentration of half-maximal effect; % is set by controls: 0 for no effect and ±100 for the full control effect
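Pol beta (10 nM) and compounds were preincubated 15 min at room temperature, then 50 nM substrate (final) started primer extension/strand displacement. Reads were taken at 0 and 10 min; concentration-response data were fitted to a four-parameter Hill equation.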
WRN helicase inh – WRN helicase (human) inhibition; Q14191; WRN helicase unwinding, fluorescent forked duplex, kinetic; Potency, µM (highest dose often 114 µM), for the others: top-dose activity change, negative = inhibition, usual class: inhibitors; 0.46% of 360,000 active; note: potency is the fitted concentration of half-maximal effect; % is set by controls: 0 for no effect and ±100 for the full control effect; nearly all actives have a fitted effect of over 55% in size
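Enzyme (20 nM final) and test compound sit together 15 min at room temperature before substrate addition. Substrate is a single-forked duplex oligonucleotide (100 nM) labelled with fluorophore and quencher, with 2 mM ATP; helicase unwinding raises red fluorescence, read kinetically.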
GALK inh confirm – galactokinase (human) inhibition, confirmation. shares compounds with Pol eta inh-1. purified GALK, Kinase-Glo ATP depletion luminescence. Potency, µM (series often up to 115 µM), inactives show at the highest dose activity, negative = inhibition, actives largely listed as inhibitors. 70% of 150 active
Redox cycling – counter-screen for GALK inhibitors: redox cycling H2O2 generation | shares compounds with Pol eta inh-1 | Phenol red-HRP H2O2 redox cycling, absorbance 600 nm | Potency, µM (titrated, usually from 115 µM), inactives show at the highest dose activity change, negative = H2O2 signal, usual class: inhibitors | 40% of 150 active | AID 2035
HEK293 viability – counter-screen for GALK inhibitors: HEK293 cell cytotoxicity. shares compounds with Pol eta inh-1. HEK-293 viability, ATP luminescence (CellTiter-Glo), 24/48 h. Potency, µM (top dose mostly 46.1 µM), without a hit: top-dose activity change, negative = cytotoxicity, most hits filed as inhibitors. 10% of 170 active. AID 2547; note: potency is the fitted concentration of half-maximal effect; % is set by controls: 0 for no effect and ±100 for the full control effect
Pol kappa inh-2 – confirmation of human DNA polymerase kappa inhibitors. 76% of 920 active. Potency, µM, most hits filed as inhibitors. shares compounds with Pol eta inh-1. purified Pol-kappa, fluorescent strand-displacement substrate. AID 720501; note: potency is the fitted concentration of half-maximal effect
Pol eta inh-2 – Pol eta (human) inhibition, cherry-pick confirmation; shares compounds with Pol eta inh-1; Pol eta primer extension, TAMRA/BHQ fluorescence, 10 min; Potency, µM, actives largely listed as inhibitors; 64% of 2,600 active; AID 720502; note: potency is the fitted concentration of half-maximal effect
An asterisk follows results filed as active; u = inconclusive; x = no result given; [ ] = another dose, or the depositor's remark. Unless noted, calls come from the whole dose curve; as a rule, active = well fitted curve in the direction sought with a large enough effect; inconclusive = small, poorly fitted or top-dose-only effect, or another doubt; inactive = no such curve, though single readings can be large; an effect the other way counts as inactive or inconclusive.

SMILES	Pol iota inh	PI5P4Ka inh	Pol eta inh-1	Pol kappa inh-1	POLB inh	WRN helicase inh	Pol eta inh-2	others
CCN(CC)C1CC(=O)N(c2cccc(C)c2)C1=O (stereo not drawn)	x	x	x	x	-10%	x	x
CCN(CC)CCN(Cc1cc2cc3c(cc2[nH]c1=O)OCCO3)C(=S)NC	u	0	-4%	-7%	45%	9%	x
Cc1c(CCC(=O)O)c(=O)oc2c(C)c3occ(-c4ccc(Cl)cc4)c3cc12	13µM*	-17	22µM*	89µM*	22µM*	56µM*	u
CCS(=O)(=O)C1=NN2C(=N)/C(=C\c3ccc(OCCOc4cccc(OC)c4)c(OC)c3)C(=O)N=C2S1	u	-78*	35µM*	-25%	50µM*	-33%	u	Pol kappa inh-2=u
O=C1c2cccc3c([N+](=O)[O-])ccc(c23)C(=O)N1Cc1cccnc1	u	1	u	-10%	16µM*	-13%	u
Cc1cccc(-n2c(SCC(=O)NCC3CCCO3)nc3ccccc3c2=O)c1C (stereo not drawn)	-6%	-1	-10%	4%	x	8%	x
O=C(CN1CCN(Cc2ccccc2)CC1)N/N=C\C=C/c1ccco1	0%	1	-6%	-41%	37%	-26%	x
CCCCn1c(N)c(-c2nc3ccccc3s2)c2c([N+](=O)[O-])nn(C)c(=O)c21	-17%	x	-7%	14%	-7%	-16%	x
COc1ccc(C2=Nn3c(nnc3-c3ccccc3C(F)(F)F)SC2)cc1OC1CCOC1 (stereo not drawn)	-7%	x	-7%	u	x	x	x	Pol kappa inh-2=4.7*
CC(=O)c1ccc(NC(=O)c2cc(=O)[nH]c3ccccc23)cc1	-3%	-15	1%	-5%	5%	1%	x
Cc1noc(NS(=O)(=O)c2ccc(NC(=O)c3ccoc3C)cc2)c1C	40µM*	4	10µM*	u	u	-23%[57.1 µM]	u
CCN1CCN(C(=O)Cn2c(-c3cccs3)cc3cc(Cl)ccc32)CC1	3%	x	-12%	-8%	20%	x	x
Cc1ccc(C(=O)Oc2ccc(Br)cc2C(=S)N2CCOCC2)cc1	10%	0	-5%	-11%	46%	-4%	x
Cc1cccc(OCC(=O)Nc2nnc(S(=O)(=O)N3CCc4ccccc43)s2)c1	u	x	89µM*	u	18%	x	u
COC(=O)c1cc(C(=O)OC)cc(-n2c(C)cc(C(=O)COC(=O)CNS(=O)(=O)c3ccc(C)cc3)c2C)c1	u	2	22µM*	-32%	-5%	-24%[57.1 µM]	u
O=C(NC1(O)C(=O)c2ccccc2C1=O)c1ccccc1	6.3µM*	-3	32µM*	-17%	-6%	-19%	x	GALK inh confirm=24µM*;Redox cycling=11µM*;HEK293 viability=-1%
Cc1ccc(NC(=O)N/C=C/c2ccco2)cc1C	40µM*	-57*	28µM*	79µM*	25µM*	-32%[57.1 µM]	u
CCCN1C(=O)NC2(O)C(=O)c3ccccc3C12O (stereo not drawn)	-3%	5	-15%	2%	-1%	5%	x
Cc1cc(/C=C2\SC(=S)NC2=O)c(C)n1-c1cccc(O)c1	u	-68*	35µM*	-18%	45µM*	u	u
O=C1CC(c2ccccc2)CC2=C1C1(CCCCC1)N=C(Nc1nc3ccccc3o1)N2 (stereo not drawn)	x	x	x	x	x	x	x	HEK293 viability=-3%
O=[N+]([O-])c1cc([N+](=O)[O-])c2oc(-c3ccccc3)c(Br)c2c1O	u	-102*	25µM*	u	28µM*	u	x	GALK inh confirm=53µM*;Redox cycling=7%;HEK293 viability=-8%
O=C1NC(=S)S/C1=C\c1ccc(SCc2ccccc2)o1	7.9µM*	-77*	18µM*	25µM*	14µM*	u	u
CC(C)c1ccc(NC(=O)c2cccc3c2C(=O)N(C2CCCCC2)C3)cc1	-1%	x	x	5%	-4%	x	x
COc1ccccc1CNC(=O)C1CCC(CNS(=O)(=O)c2ccc3c(c2)CCCC(=O)N3)CC1 (stereo not drawn)	-9%	x	-16%	-11%	u	x	x
CC(C)(C)n1ncc2c(=O)n(Cc3ccc(Cl)c(C(F)(F)F)c3)cnc21	9%	x	x	1%	x	x	x
SMILES	Pol iota inh	PI5P4Ka inh	Pol eta inh-1	Pol kappa inh-1	POLB inh	WRN helicase inh	Pol eta inh-2	others
COc1cc(/C=C2\NC(=S)NC2=O)ccc1OCc1cccc(C(=O)O)c1	u	-4	22µM*	u	u	u	38*	Pol kappa inh-2=21*
Cc1cccc(C)c1NC(=O)C1(C)CSCC(=O)N1CCCN1CCOCC1 (stereo not drawn)	x	-2	x	x	x	10%	x
Oc1cccc(Nc2ccccc2)c1	-9%	2	-11%	1%	x	-1%	x
COc1ccc(/C=C/C(=O)NCC(=O)N=Nc2c(O)[nH]c3ccc([N+](=O)[O-])cc23)cc1	34%	-18	35µM*	-6%	50µM*	-11%[11.6 µM]	x	Pol kappa inh-2=84*
Cc1ccc(NC(=O)C2CCCN2S(=O)(=O)c2ccc3c(c2)C(C)(C)C(=O)N3C)cc1 (stereo not drawn)	36%	x	-13%	-3%	-6%	x	x
CS(=O)(=O)N(CC(=O)Nc1ccccc1)Cc1ccc(Cl)cc1	11%	x	-3%	-14%	-11%	-1%	x
O=C(N/N=C/c1coc2ccccc2c1=O)c1cc(Br)c(O)c(Br)c1	-7%	-70*	u	-12%	-13%	-13%[11.6 µM]	u
Cc1ccc(/C=N/Nc2ccc(C(=O)O)cc2)s1	u	-23	40µM*	-26%	u	-35%	48*	Pol kappa inh-2=u
CCCCC1C(=O)CC[C@H]2[C@@H]1CC(=O)[C@@H]2C/C=C\CCCC(=O)O (stereo partly drawn)	u	-1	u	-26%	26%	u	u

Screening data as filed in PubChem BioAssay.
